p53 reactivator: re-activators of mutant p53. H1299 p53-A138V BP100-luciferase reporter, luminescence, 24 h. Potency, µM (highest dose often 92.2 µM), hits mostly activators. hit rate 0.063% among 320,000. AID 504706; note: nearly all actives have a fitted effect of over 45% in size
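p53-null H1299 cells stably carrying temperature-sensitive p53-A138V and a BP100-luciferase reporter were pinned with compounds (4-point, 1:5 series) and held 24 hrs at 37 deg C. Luminescence was read 10 min after detection reagent.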
MCF10A rereplic: inducers of DNA re-replication in MCF 10A breast cells. MCF 10A DNA re-replication, Hoechst nuclear intensity, 48 h. AID 624296. hit rate 2.9% among 350,000. Potency, µM (highest dose often 46.1 µM), most hits filed as activators; note: nearly all actives have a fitted effect of over 50% in size
A-T KAP1 phos: potential ataxia-telangiectasia treatment. hit rate 0.19% among 320,000. F2112 A-T fibroblasts, KAP-1 phosphorylation AlphaLISA; neocarzinostatin DNA damage 30 min before lysis. Potency, µM (doses to about 57.5 µM), actives largely listed as activators. AID 485349; note: nearly all actives have a fitted effect of over 45% in size
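hTERT-immortalized A-T patient fibroblasts (F2112), 500 cells/well in OPTI-MEM, 1% FBS, got compounds for 60 min, then NCS for 30 min at 37C. Lysates were then assayed for phospho-KAP-1 by AlphaLISA (anti-pKAP1 donor, anti-KAP1 acceptor beads), 6 hr at 25C.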
ELG1 DNA repair: blocks ELG1-dependent DNA repair in HEK293T cells | HEK293T ELG1-luciferase reporter, luminescence, 16 h; DNA damage induced by 5-fluorouridine | AID 504467 | hit rate 2.3% among 330,000 | Potency, µM (doses to about 46.1 µM), usual class: inhibitors; note: nearly all actives have a fitted effect of over 55% in size
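5-Fluorouridine DNA damage + compound/DMSO, 2,000 cells/well, 16 h, 37 °C/5% CO2. ONE-Glo, 30 min RT, luminescence. Readout = decrease in reporter signal.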
ELG1 genotox: induces genotoxicity in HEK293T cells with luciferase-tagged ELG1; HEK293T ELG1-luciferase reporter, luminescence, 16 h; Potency, µM (titrated, usually from 46 µM), hits mostly activators; hit rate 1.3% among 330,000; note: nearly all actives have a fitted effect of over 60% in size
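ELG1-luciferase HEK293T cells, 2,000/well; compound pinned in; 16 hr, 37 °C, 5% CO2; ONE-Glo, 30 min RT; luminescence on CCD imager.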
SW480 rerep: DNA re-replication induction in SW480 cells; AID 624297; SW480 DNA re-replication, Hoechst DNA content imaging, 48 h; Potency, µM (series often up to 46.1 µM), hits mostly activators; hit rate 1.8% among 340,000; note: nearly all actives have a fitted effect of over 55% in size
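DNA re-replication was detected as more nuclei of elevated Hoechst intensity after 48 hr exposure to compound (23 nL pinned per well of 250 cells).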
Large screens that a line does not name were inactive. This is a sample that favours compounds with a hit; in the whole collection about 7.1% have one here. Calls come from the whole dose curve; as a rule, active = well fitted curve in the direction sought with a large enough effect; inconclusive = small, poorly fitted or top-dose-only effect, or another doubt; inactive = no such curve, though single readings can be large; an effect the other way counts as inactive or inconclusive.

COC(=O)[C@]1(C)N[C@H](CN(C)C(C)=O)[C@@H]2C(=O)N(Cc3ccccc3)C(=O)[C@@H]21	SW480 rerep inconclusive
N#C/C(=C\c1ccccn1)c1nc2ccccc2s1	p53 reactivator inconclusive, MCF10A rereplic 15µM, ELG1 DNA repair inconclusive, ELG1 genotox inconclusive, SW480 rerep 16µM
O=C(COC(=O)c1c2c(nc3ccccc13)CCCC2)Nc1ccc2c(c1)OCO2	ELG1 DNA repair inconclusive
O=C(CSc1c2c(nc3cc(Cl)ccc13)CCCC2)NCCCN1CCOCC1	MCF10A rereplic 23µM, SW480 rerep inconclusive
O=C(NN(C(=O)c1ccccc1)c1cccs1)c1ccccc1	none (no result: p53 reactivator, A-T KAP1 phos, ELG1 DNA repair, ELG1 genotox)
Cc1noc(C)c1CSCC(=O)N(C)CC(=O)Nc1ccccc1Br	none
Cc1cccc(C)c1NC(=O)CNC(=O)CCCc1c[nH]c2ccccc12	none
Cc1ccc(S(=O)(=O)N(C)C)cc1NC(=O)C(C)N(C)CCOc1ccc(Cl)cc1 (stereo unspecified)	MCF10A rereplic 18µM, ELG1 DNA repair inconclusive, SW480 rerep inconclusive
COc1cc(/C=C2\CCC(C)C3=C(c4cc(OC)c(OC)c(OC)c4)C(C#N)=C(N)OC32)cc(OC)c1OC (stereo unspecified)	MCF10A rereplic 8.2µM, SW480 rerep inconclusive (no result: p53 reactivator, A-T KAP1 phos, ELG1 DNA repair, ELG1 genotox)
O=C(CN1CCCCC1)Nc1ccccc1Oc1ccccc1	MCF10A rereplic 18.4µM
COc1cc(-c2c(-c3ccsc3)sc3ccccc23)cc(OC)c1OC	MCF10A rereplic inconclusive
Cc1ccnc(NC(=O)c2ccc(S(=O)(=O)c3ccccc3)cc2)c1	none
Cc1nc(N2CCCCC2)c2c(C)c(C(=O)Nc3ccccc3C(F)(F)F)sc2n1	MCF10A rereplic inconclusive, ELG1 DNA repair inconclusive
O=C(NC1CCCC1)c1cc2c(ccc3ccccc32)o1	ELG1 DNA repair inconclusive, ELG1 genotox 4.6µM
Cc1ccc(S(=O)(=O)N2CCOCC2)cc1NC(=O)CNCc1ccccc1Cl	MCF10A rereplic inconclusive, ELG1 DNA repair inconclusive, SW480 rerep 5.17µM
COc1ccc(S(=O)(=O)N2CCCCC2)cc1NC(=O)c1c(F)cccc1Cl	SW480 rerep inconclusive
CCOc1ccc(Nc2nc(Cl)nc(NCCO)n2)cc1	none
Cc1cccc2cc3c(NC(=O)C(C)(C)C)nn(CC(C)C)c3nc12	MCF10A rereplic inconclusive, A-T KAP1 phos inconclusive, SW480 rerep 20.6µM
O=S(=O)(c1ccccc1F)N1CCN(c2nc(-c3cccnc3)nc3ccccc23)CC1	ELG1 DNA repair 18µM
O=S(=O)(NCC(O)c1ccccc1)c1ccc(-c2ccccn2)s1 (stereo unspecified)	MCF10A rereplic inconclusive, ELG1 DNA repair inconclusive, SW480 rerep 23µM
Cc1ccc2oc(C(=O)N(Cc3ccc(N(C)C)cc3)C3CCS(=O)(=O)C3)c(C)c2c1 (stereo unspecified)	none
c1ccc(-c2noc(C34CC5CC(CC(C5)C3)C4)n2)nc1	p53 reactivator inconclusive, ELG1 DNA repair inconclusive, ELG1 genotox 14.6µM
Cn1c(=O)n(C/C=C/c2ccccc2)c(=O)c2c1nc1n2CCCN1c1ccc(F)cc1	ELG1 DNA repair 23µM
COc1cc(/C=C(/C#N)C(=O)NCCc2c[nH]c3ccccc23)ccc1OCc1ccccc1F	MCF10A rereplic 5.17µM, ELG1 DNA repair inconclusive, SW480 rerep 3.26µM
CCOc1ccc(C(=O)Nc2ccc(NC(=O)c3ccco3)c(Cl)c2)cc1Br	MCF10A rereplic 5.8µM
Nc1nc(SCc2ccc(Cl)cc2Cl)c2ncn(C3OC(CO)C(O)C3O)c2n1 (stereo unspecified)	none (no result: p53 reactivator, A-T KAP1 phos, ELG1 DNA repair, ELG1 genotox)
CCC(C)(C)C1CCC(NC(=O)N2CCN(c3ccccc3O)CC2)CC1 (stereo unspecified)	none
COc1ccc(-n2nccc2-c2nn(-c3cccc(OC)c3)c(=O)n(C)c2=O)cc1	MCF10A rereplic inconclusive, ELG1 DNA repair inconclusive
Cc1ccc2nc(N/N=C\c3ccc([N+](=O)[O-])o3)nc(-c3ccccc3)c2c1	MCF10A rereplic inconclusive, ELG1 DNA repair 21µM, SW480 rerep inconclusive
N#Cc1c(-c2ccccc2)cc(-c2ccc(O)cc2)nc1N	MCF10A rereplic 23µM, ELG1 DNA repair inconclusive, SW480 rerep inconclusive
O=C(N/N=C/c1cc(Cl)ccc1O)c1ccc(Br)cc1	p53 reactivator inconclusive, ELG1 DNA repair inconclusive, SW480 rerep 1.6µM
CCc1ccccc1NC(=O)CN1CCN(CC(=O)Nc2ccc(-c3ccccc3)cc2)CC1	MCF10A rereplic inconclusive
CCOC(=O)c1sc2nc(C)nc(SCC(=O)N(CC)C3CCS(=O)(=O)C3)c2c1C (stereo unspecified)	ELG1 DNA repair 16µM, SW480 rerep inconclusive
c1csc(-n2nc3ccccc3n2)c1	ELG1 DNA repair inconclusive
Cc1cc(NC(=O)CSc2nc(-c3ccco3)cc(C(F)(F)F)n2)n(-c2ccccc2)n1	MCF10A rereplic 10.3µM, ELG1 DNA repair inconclusive, SW480 rerep inconclusive (no result: A-T KAP1 phos)
COc1ccc(-c2ccc(CCC(=O)O)n2-c2ccccc2O)cc1	p53 reactivator inconclusive, MCF10A rereplic 1.84µM, A-T KAP1 phos inconclusive, SW480 rerep 20.6µM
CN(Cc1ccc(O)cc1)C1CCCCC1	none
COc1ccc(C(=O)c2ccc(OC)c(OC)c2)cc1OC	none
COc1cccc(NC(=O)CC2C(=O)NC3CCCCC3N2C(=O)c2ccccc2)c1 (stereo unspecified)	none (no result: p53 reactivator, A-T KAP1 phos, ELG1 DNA repair, ELG1 genotox)
CCn1nc(NC(=O)Cc2ccc(OC)cc2)c2cc3cc(C)ccc3nc21	MCF10A rereplic 1.84µM, ELG1 DNA repair inconclusive, ELG1 genotox inconclusive, SW480 rerep 7.31µM
CCN(CC(=O)Nc1c(F)cccc1F)C(=O)Cc1csc(-c2ccc(OC)c(OC)c2)n1	none
COc1ccc(C(C)=O)cc1COc1ccc(F)cc1	none
CCc1ccc(O)c(-c2cc(C(=O)Nc3cccnc3)[nH]n2)c1	p53 reactivator inconclusive, ELG1 DNA repair inconclusive, ELG1 genotox inconclusive
Cc1[nH][nH]c(=O)c1C(c1ccc(-c2cccc(C(=O)O)c2)o1)c1c(C)[nH][nH]c1=O	none
CC(=O)N[C@@H](Cc1c[nH]c2ccccc12)C(=O)NC1CCCc2ccccc21 (stereo partly specified)	none
CCOc1cc(/C=N/NC(=O)c2nn(C)cc2Br)ccc1OCc1ccccc1	ELG1 DNA repair 18µM
COc1ccc(C(=O)Nc2ccc(Cl)cc2F)cc1S(=O)(=O)N1CCCC1	none
Cc1cc(C)cc(C(=O)NCC(=O)N2CCC(C(N)=O)CC2)c1	ELG1 DNA repair inconclusive
COc1ccc(S(=O)(=O)N(C)c2ccc(C(=O)Nc3cccnc3)cc2)cc1OC	ELG1 DNA repair 20.6µM
COc1cc(C(=O)Nc2cccc3cccnc23)cc(OC)c1OC	MCF10A rereplic inconclusive, ELG1 DNA repair 20.6µM
Cc1ccccc1CSCc1nc2ccccc2[nH]1	p53 reactivator inconclusive
Cc1ccc(S(=O)(=O)N2CCCCC2CCNC(=O)C(=O)NCc2ccco2)cc1 (stereo unspecified)	MCF10A rereplic 9.2µM, SW480 rerep inconclusive
